# Screening data (PubChem)
# Cruzain inh Det: cruzain (T. cruzi) inhibition with detergent; 200,000 compounds, 0.43% hits; P25779; purified cruzain, Z-FR-AMC fluorescence, 0.01% Triton; Potency, µM, for inactives: max response, negative = inhibition, most hits filed as inhibitors; AID 1478;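 note: plate controls were neutral wells for no effect and buffer without enzyme for full effect; nearly all actives have a fitted effect of over 40% in size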
# Target sequence (P25779 123-467 limits assumed): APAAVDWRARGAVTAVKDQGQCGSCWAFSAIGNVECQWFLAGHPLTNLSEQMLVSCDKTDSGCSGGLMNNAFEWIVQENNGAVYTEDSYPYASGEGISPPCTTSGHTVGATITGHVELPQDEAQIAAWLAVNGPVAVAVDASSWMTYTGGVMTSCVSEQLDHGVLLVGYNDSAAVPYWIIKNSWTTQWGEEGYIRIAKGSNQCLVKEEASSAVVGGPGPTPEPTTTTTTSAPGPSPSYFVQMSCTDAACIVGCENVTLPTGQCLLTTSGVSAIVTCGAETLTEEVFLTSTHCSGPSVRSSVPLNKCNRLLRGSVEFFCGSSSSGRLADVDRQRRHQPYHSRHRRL
#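 In this qHTS format, compounds are incubated with 1.5 nM cruzain for 15 min at room temperature before 2 uM Z-FR-AMC is added. Release of AMC is followed at 360/450 nm, and progress is taken as the 60 s fluorescence difference.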
# Cruzain noTriton: blocks cruzain activity in detergent-free assay; Potency, µM, without a hit: max response, negative = inhibition, usual class: inhibitors; 200,000 compounds, 2.3% hits; purified cruzain, Z-FR-AMC fluorescence, no detergent;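 note: plate controls were enzyme without inhibitor for no effect and buffer without enzyme for full effect; nearly all actives have a fitted effect of over 40% in size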
#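 Purified cruzain at 1.5 nM, pre-incubated 15 min with compound at room temperature in 100 mM sodium acetate pH 5.5, 5 mM DTT, 0.00005% Triton X-100. Reaction started with 2 uM Z-FR-AMC; AMC fluorescence increase over 60 s gives rate.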
# Active calls of the source: *; ? = inconclusive. Only some compounds are listed: those with a hit (about 2.6% of all), similar ones and a draw of the others. Calls come from the whole dose curve; as a rule, active = well fitted curve in the direction sought with a large enough effect; inconclusive = small, poorly fitted or top-dose-only effect, or another doubt; inactive = no such curve, though single readings can be large; an effect the other way counts as inactive or inconclusive. Potency is the fitted concentration of half-maximal effect.
SMILES,Cruzain inh Det,Cruzain noTriton
N#C/C(=C\N1CCN(Cc2ccc3c(c2)OCO3)CC1)c1nc2ccccc2s1,-4%,32µM*
Cc1ccc(Cn2cc(S(=O)(=O)c3ccc(C(C)C)cc3)c(=O)c3cc4c(cc32)OCO4)cc1,-6%,32µM*
CCOc1ccc(-n2c(SCc3ccc(C(=O)OC)o3)nc3c([nH]c4ccccc43)c2=O)cc1,-2%,20%
CCc1ccc(-n2cc(-c3ccc([N+](=O)[O-])cc3)[nH]c2=S)cc1,-5%,25µM*
COC(=O)c1c(NC(=O)c2ccc(Br)s2)sc2c1CCC2,-6%,10µM*
COc1cc(C(=O)NCc2nc(-c3ccc(Cl)cc3)no2)cc(OC)c1OC,-4%,-7%
CC(C)c1ccc(Nc2nc3c(S(=O)(=O)c4ccc(Br)cc4)nnn3c3ccsc23)cc1,0%,-13%
Cc1c(OCc2ccc([N+](=O)[O-])cc2)ccc2c3c(c(=O)oc12)CCC3,-1%,-19%
CCn1cc(C(=O)NCCc2ccc(C)cc2)c(=O)c2cc(S(=O)(=O)N3CCc4ccccc4C3)ccc21,-3%,3%
COc1cccc(C(=O)COc2ccc3c(C)c(Cc4ccccc4)c(=O)oc3c2C)c1,-8%,?
Cc1ccc(Oc2ccccc2/C=C2\SC(=O)N(C)C2=O)cc1,-3%,-18%
Cc1ccc(N2CCN(C(=O)c3c(C)oc4ncn(CC(C)C)c(=O)c34)CC2)c(C)c1,-2%,?
Cc1ccc(/C(N)=N/OC(=O)c2cc(-c3ccccc3)nc3ccccc23)cc1,-3%,-17%
Cc1ccc(C(=O)Nc2ccc(N3CCOCC3)cc2)cc1,7%,4%
COc1ccc(NC(=O)CCCc2nnc3n(CCC(C)C)c(=O)c4sccc4n23)cc1Cl,-3%,23%
COc1cc(NC(=O)CSc2nc3ccccc3n2-c2ccccc2)c(C)cc1[N+](=O)[O-],1%,7.9µM*
Cc1ccc(N(CC(=O)N/N=C/c2ccc(OC3CSC3)cc2)S(=O)(=O)c2ccccc2)cc1,-1%,?
OCCN1CCN(C(=S)c2ccc(Cl)c(Cl)c2)CC1,-28%,25µM*
CCOC(=O)Nc1ccc(C)cc1C,4%,1%
COC(=O)c1cc(Br)ccc1-c1ccc(/C=N/n2nnnc2N)o1,-9%,13µM*
CC1Cc2ccccc2N1c1nc(C2CC2)nc2c1nnn2Cc1ccccc1 (configuration not stated),-17%,20µM*
O=C(CSc1nc2ccccc2s1)N1c2ccccc2Sc2ccc(C(F)(F)F)cc21,5%,10µM*
Cc1c(C(=O)Nc2ccccc2F)sc2ncnc(N(C)C3CCCCC3)c12,-9%,?
COCCNC(=O)c1cnc2sc(N3CCCCC3)nn2c1=O,-10%,-12%
COc1ccc(-n2c(Cc3cccn3C)nnc2SCC(=O)Nc2ccc(C)cc2)cc1,-6%,19%
SMILES,Cruzain inh Det,Cruzain noTriton
CC(NC(=O)/C(C#N)=C1\N=C(NC(=O)c2cccs2)c2ccccc21)c1ccccc1 (configuration not stated),0%,16µM*
Cc1c(C(=O)N2CCC(C)CC2)c(S(=O)(=O)NCc2ccc(Br)cc2)c(C)n1C,-1%,8%
CCC(=O)N1CCN(c2nc3ccccc3s2)CC1,-3%,-2%
CCN(CC)CCN1CCn2c3c(c4cc(C)ccc42)CCCC31 (configuration not stated),-8%,-4%
COc1cc(NC(=O)COC(=O)CNS(=O)(=O)c2ccc(F)c(F)c2F)cc(OC)c1,28µM*,25µM*
CCOc1cccc(C(=O)N(Cc2ccc(C(C)C)cc2)C2CCS(=O)(=O)C2)c1 (configuration not stated),-9%,?
CC(C)c1ccc(NC(=O)COc2nnc(-c3cccs3)c(-c3cccs3)n2)cc1,-7%,5%
Cc1cccc(N(C)C(=O)C2CCN(S(=O)(=O)c3cccc4nonc34)CC2)c1,0%,?
O=C(COC(=O)/C=C/c1ccc(OC(F)F)cc1)Nc1ccc(S(=O)(=O)N2CCCC2)cc1,-3%,-1%
O=c1c(CCc2ccccc2)nc2cnc(N3CCNCC3)nc2n1-c1ccccc1,1%,-2%
CC(C)Sc1ncc(Cl)c(C(=O)Nc2nc3ccc(S(C)(=O)=O)cc3s2)n1,3%,5%
O=S(=O)(Nc1cccc(-c2ccc(N3CCCCC3)nn2)c1)c1cccs1,-5%,?
O=C(CSc1nc(-c2ccccc2)nc2c1Cc1ccccc1O2)Nc1ccccc1,9%,25µM*
O=C(NCc1ccc2c(c1)OCO2)C1CCN(c2ccc(S(=O)(=O)N3CCCC3)cc2)CC1,-1%,25µM*
O=C(Nc1ccc(N2CCCC2)c(Cl)c1)c1ccc(Br)o1,-14%,10µM*
C=C1C2CC[C@@]3(C)C(c4ccoc4)OC(=O)C[C@@]13OC1CC(=O)C(C)(C)C(C(O)C(=O)OC)[C@]12C (some centres not stated),1%,15%
O=S(=O)(c1ccc(Br)cc1)N1CCn2c(nc3ccccc32)C1,-3%,5µM*
Cc1ccc(CCNC(=O)c2cc(C)nc3c2c(C)nn3-c2ccc(C)cc2)cc1,-2%,-1%
O=C(NCCc1ccc(Cl)cc1)C(=O)NCC(c1cccs1)S(=O)(=O)c1ccccc1 (configuration not stated),-2%,23%
CCC(C(=O)NC1CCCC1)n1c(SCc2cccc(C)c2)nc2ccncc21 (configuration not stated),-15%,1%
COC1/C=C/OC2(C)Oc3c(C)c(O)c4c(O)c(c(/C=N/N5CCN(C)CC5)c(O)c4c3C2=O)NC(=O)/C(C)=C/C=C/C(C)C(O)C(C)C(O)C(C)C(OC(C)=O)C1C (configuration not stated),-8%,?
Cc1c(O)nc(SCC(=O)Nc2ccc3c4c(cccc24)CC3)n(-c2ccccc2)c1=O,-23%,?
COc1ccc(CNC(=O)c2ccc3c(c2)CCN3S(=O)(=O)c2ccc(C)cc2)cc1,-2%,-26%
CCN(Cc1ccccc1)C(=O)CN(c1ccc(OC)cc1)S(=O)(=O)c1c(C)nn(C)c1C,-2%,?
COC(=O)N[C@@H](c1cccc(F)c1)C(C(C)=O)C(=O)OC (some centres not stated),3%,-6%
SMILES,Cruzain inh Det,Cruzain noTriton
CC(C)C(NC(=O)OCc1ccccc1)C(=O)O (configuration not stated),7%,-2%
O=C(CSc1nc2c(oc3ccccc32)c(=O)[nH]1)Nc1cccc(Cl)c1,1%,7.9µM*
Cc1cccc(C)c1NC(=O)COc1ccc2c(C)c(Cc3ccccc3)c(=O)oc2c1C,-4%,13µM*
COc1cccc(C2CC(c3cccs3)=NN2C(=O)CSc2nc3ccccc3o2)c1OC (configuration not stated),3.5µM*,?
O=C(CN1CCN(c2ccc(O)cc2)CC1)Nc1cc([N+](=O)[O-])ccc1Cl,-24%,25µM*
COc1ccc(NCc2cc3cc4c(cc3n(CC(=O)Nc3cc(C)cc(C)c3)c2=O)OCO4)cc1,-5%,?
CCc1ccc(Cc2cnc(NC(=O)c3ccc4c(c3)CC(c3ccccc3)OC4=O)s2)cc1 (configuration not stated),0%,?
CCCCCCCCCCCCCCCCOCC(COP(=O)([O-])OCC[N+](C)(C)C)OC (configuration not stated),0%,14%
O=c1cc(-c2ccc(F)cc2)nc(SCc2nc(-c3cccc(C(F)(F)F)c3)no2)[nH]1,3%,-6%
COc1ccc(C2Nc3ccccc3C(=O)N2Cc2ccco2)cc1COc1ccccc1F (configuration not stated),-7%,25µM*
Cn1c(=O)c2sccc2n2c(CCC(=O)NCc3ccccc3)nnc12,1%,4%
